NPR1 antag: blocks ANP-stimulated signaling of human Npr1 receptor; AID 1347048; actives 1.6% (n = 76,000); HEK293 hNpr1 GloSensor cGMP, ANP-stimulated luminescence; Potency, µM (doses to about 46.3 µM), actives largely listed as inhibitors; calls by dose curve; also: nearly all actives have a fitted effect of over 60% in size
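HEK293 cells stably expressing human Npr1 and cGMP GloSensor pGS-40F, loaded 2 h with 2% GloSensor reagent, given compound 30 min at room temperature. Luminescence read before and 20 min after 0.1 nM hNppA.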
3T3 cytotox: kills NIH 3T3 cells; NIH 3T3 viability, CellTiter-Glo ATP luminescence, 48-72 h; Potency, µM (series often up to 96.7 µM), hits mostly inhibitors; actives 4.3% (n = 94,000); also: nearly all actives have a fitted effect of over 55% in size
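Cells were seeded at 400 per well, treated with pin-transferred compound, and kept 48 or 72 hr at 37 °C before CellTiter-Glo addition and luminescence imaging of cellular ATP.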
FLuc inh: Photinus pyralis luciferase inhibition; actives 2.5% (n = 76,000); purified P. pyralis luciferase, luminescence, biochemical; AID 1347043; P08659; Potency, µM (doses to about 115 µM), most hits filed as inhibitors; also: nearly all actives have a fitted effect of over 65% in size
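Cell-free enzyme assay, 10nM P. pyralis luciferase, luciferin and ATP each at 10uM. Inhibition profiled over a 6-point titration, read as luminescence.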
GPT2 inhibitor: blocks human glutamate pyruvate transaminase 2 | Recombinant GPT2, coupled pyruvate oxidase/HRP Amplex Red fluorescence | AID 1671188 | actives 0.25% (n = 100,000) | Potency, µM (titrated, usually from 57.7 µM), most hits filed as inhibitors | Q8TD30; also: nearly all actives have a fitted effect of over 60% in size
Target sequence (Q8TD30 whole entry, looked up): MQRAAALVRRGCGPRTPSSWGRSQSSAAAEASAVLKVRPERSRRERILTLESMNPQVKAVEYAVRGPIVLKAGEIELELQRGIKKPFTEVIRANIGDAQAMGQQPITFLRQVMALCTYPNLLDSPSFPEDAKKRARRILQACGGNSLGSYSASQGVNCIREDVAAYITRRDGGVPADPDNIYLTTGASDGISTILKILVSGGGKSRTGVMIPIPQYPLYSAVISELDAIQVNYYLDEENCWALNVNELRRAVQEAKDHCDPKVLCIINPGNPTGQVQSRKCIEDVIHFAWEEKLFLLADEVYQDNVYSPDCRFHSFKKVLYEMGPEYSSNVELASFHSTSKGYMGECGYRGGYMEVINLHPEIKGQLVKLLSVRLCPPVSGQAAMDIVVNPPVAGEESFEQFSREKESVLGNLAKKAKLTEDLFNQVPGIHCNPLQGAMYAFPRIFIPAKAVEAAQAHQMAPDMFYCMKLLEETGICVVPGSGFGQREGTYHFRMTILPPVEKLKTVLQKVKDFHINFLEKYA
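Fluorescence of coupled pyruvate oxidase/HRP/Amplex Red system (50uM Amplex, 30 min, dark) reports pyruvate formed by GPT2. Enzyme reaction: 10ng/uL GPT2, 2mM L-alanine, 250uM a-KG, 30 min room temperature, pH 7.5; 50uM AOA control.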
HEK cytotox: cytotoxic compounds in HEK 293 cells; actives 6.6% (n = 94,000); HEK 293 viability, ATP luminescence (CellTiter-Glo), 48-72 h; Potency, µM (titrated, usually from 115 µM), actives largely listed as inhibitors; also: nearly all actives have a fitted effect of over 60% in size
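ATP-coupled CellTiter-Glo luminescence served as viability read-out, recorded 10 min after reagent addition at room temperature. HEK 293 cells, 250 cells/well, had been incubated with pintool-transferred compound for 48 or 72 hr at 37 degree Celsius.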
NPR1 antag cnf: confirmation of human Npr1 natriuretic peptide receptor antagonists; shares compounds with NPR1 antag; HEK293 hNpr1 cGMP GloSensor luminescence, ANP-stimulated; Potency, µM (doses to about 57.6 µM), hits mostly inhibitors; actives 76% (n = 1,400); AID 1347044; calls by dose curve; also: nearly all actives have a fitted effect of over 70% in size
NPR2 antag: selectivity test of Npr1 antagonists against human Npr2; shares compounds with NPR1 antag; Potency, µM (titrated, usually from 57.6 µM), actives largely listed as inhibitors; actives 67% (n = 1,400); HEK293 hNpr2 GloSensor cGMP luminescence, CNP-stimulated; calls by dose curve; also: nearly all actives have a fitted effect of over 70% in size
FLuc inh counter: counter-screen for Npr1 antagonists: firefly luciferase inhibitors; Potency, µM (top dose mostly 57.6 µM), actives largely listed as inhibitors; purified FLuc enzyme, luminescence, Km substrate; shares compounds with NPR1 antag; actives 0.7% (n = 1,400)
GloSensor cGMP: reduces cGMP signal in GloSensor control cells; shares compounds with NPR1 antag; HEK293 GloSensor cGMP, SNP-stimulated, luminescence; Potency, µM (series often up to 57.6 µM), hits mostly inhibitors; actives 69% (n = 1,400); calls by dose curve; also: nearly all actives have a fitted effect of over 70% in size
A number is an active result. Rows were chosen to be rich in hits. Some 10% of all compounds tested hit in one or more screens of this group. Unless noted, calls follow the shape of the dose curve; as a rule, active = well fitted curve in the direction sought with a large enough effect; inconclusive = small, poorly fitted or top-dose-only effect, or another doubt; inactive = no such curve, though single readings can be large; an effect the other way counts as inactive or inconclusive.

How did COc1cc(N2CCC(CO)(Cc3ccccc3C(F)(F)F)CC2)ncn1 do in these assays?
NPR1 antag: 11µM; 3T3 cytotox: inconclusive; FLuc inh: inactive; GPT2 inhibitor: inactive; HEK cytotox: inconclusive; NPR1 antag cnf: 19µM; NPR2 antag: 19µM; FLuc inh counter: inactive; GloSensor cGMP: 15µM

How did Cc1ccc(NC(=O)N2CCC(CCNC(=O)c3ccco3)CC2)cc1F do in these assays?
NPR1 antag: inactive; 3T3 cytotox: inconclusive; FLuc inh: inactive; GPT2 inhibitor: inactive; HEK cytotox: inactive

How did O=S(=O)(c1cccc(F)c1)N1CCC2(CC1)CC(Cc1nc(C3CC3)no1)CCO2 (centres undefined) do in these assays?
NPR1 antag: 11µM; 3T3 cytotox: inconclusive; FLuc inh: inactive; GPT2 inhibitor: inactive; HEK cytotox: 45µM; NPR1 antag cnf: 24µM; NPR2 antag: 24µM; FLuc inh counter: inactive; GloSensor cGMP: 22µM

Results for Cc1ccc(C2(C(=O)NC(C)c3cnc(-c4ccncc4)nc3C)CC2)cc1 (centres undefined) ?
NPR1 antag: inconclusive; 3T3 cytotox: inconclusive; FLuc inh: inactive; GPT2 inhibitor: inactive; HEK cytotox: inconclusive; NPR1 antag cnf: inconclusive; NPR2 antag: inconclusive; FLuc inh counter: inactive; GloSensor cGMP: inactive

How did O=C(c1ccccn1)N1CCCN(CCn2nc3n(c2=O)CCCC3)CC1 do in these assays?
3T3 cytotox: inactive; HEK cytotox: inactive

What do the screens show for `O=C1COc2ccc(-c3ccc4c(c3)OCO4)nc2CN1Cc1ccc(F)cc1`?
NPR1 antag: inconclusive; 3T3 cytotox: inconclusive; FLuc inh: inactive; GPT2 inhibitor: inactive; HEK cytotox: 56µM; NPR1 antag cnf: inconclusive; NPR2 antag: 35µM; FLuc inh counter: inactive; GloSensor cGMP: inconclusive

How did COc1cccc(NC(=O)c2cnc3c(c2)N(C(=O)Cc2ccc(C(C)C)cc2)CCC3)c1 do in these assays?
NPR1 antag: 11µM; 3T3 cytotox: inconclusive; FLuc inh: inactive; GPT2 inhibitor: inactive; HEK cytotox: 22µM; NPR1 antag cnf: 19µM; NPR2 antag: 19µM; FLuc inh counter: inactive; GloSensor cGMP: 17µM

How did CCOCCOC1CCN(C(=O)c2nn(C)c3ccccc23)CC1 do in these assays?
NPR1 antag: inactive; 3T3 cytotox: inactive; FLuc inh: inactive; GPT2 inhibitor: inactive; HEK cytotox: inactive

What do the screens show for `COc1ccc2[nH]c3c(c2c1)CCNC31CCN(C(=O)C2CCOCC2)CC1`?
NPR1 antag: inactive; 3T3 cytotox: inactive; FLuc inh: inactive; GPT2 inhibitor: inactive; HEK cytotox: inactive

What do the screens show for `O=C(Nc1cccc(-c2nnc3n2CCCC3)c1)c1ccc(Cl)cc1`?
NPR1 antag: inactive; 3T3 cytotox: inconclusive; FLuc inh: inconclusive; GPT2 inhibitor: inactive; HEK cytotox: inconclusive

How did COc1ccc(CCCN2C(=O)O[C@@H]3CN(c4cc(OC)ncn4)C[C@@H]32)cc1 do in these assays?
NPR1 antag: 13µM; 3T3 cytotox: inconclusive; FLuc inh: inactive; GPT2 inhibitor: inactive; HEK cytotox: inconclusive; NPR1 antag cnf: 24µM; NPR2 antag: 22µM; FLuc inh counter: inactive; GloSensor cGMP: 22µM

How did CN1C[C@@H](NC(=O)Nc2cccc(C#N)c2)C[C@H]1c1nc(-c2ccccn2)no1 do in these assays?
NPR1 antag: inactive; 3T3 cytotox: inactive; FLuc inh: inactive; GPT2 inhibitor: inactive; HEK cytotox: inconclusive

Results for COCCn1c(=O)c(C(=O)N2CCN([S+](=O)([O-])c3cccs3)CC2)nc2cccnc21 ?
3T3 cytotox: inactive; GPT2 inhibitor: inactive; HEK cytotox: inactive

Results for O=C(Nc1ccc(F)c(Cl)c1)C1CCc2sc(C(=O)N3CCOCC3)cc2C1 (centres undefined) ?
NPR1 antag: 8.9µM; 3T3 cytotox: inconclusive; FLuc inh: inactive; GPT2 inhibitor: inactive; HEK cytotox: 28µM; NPR1 antag cnf: 11µM; NPR2 antag: 12µM; FLuc inh counter: inactive; GloSensor cGMP: 9.7µM

What do the screens show for `O=C(NCc1cccs1)c1ccc2nc(-c3ccncc3)oc2c1`?
3T3 cytotox: inactive; GPT2 inhibitor: inactive; HEK cytotox: inactive

What do the screens show for `COCCNC(=O)[C@@H]1C[C@@H](c2ccc(F)cc2)N([S+](=O)([O-])c2ccccc2)C1`?
NPR1 antag: inactive; 3T3 cytotox: inconclusive; FLuc inh: inactive; GPT2 inhibitor: inactive; HEK cytotox: inactive

Results for Cc1ccc(-c2noc([C@@H]3C[C@H](NC(=O)CC(C)(C)C)CN3C)n2)cc1 ?
NPR1 antag: 35µM; 3T3 cytotox: inconclusive; FLuc inh: inactive; GPT2 inhibitor: inactive; HEK cytotox: 89µM; NPR1 antag cnf: inconclusive; NPR2 antag: inconclusive; FLuc inh counter: inactive; GloSensor cGMP: inconclusive

Results for COc1ncccc1-c1cnc2[nH]cc(CC(=O)Nc3ccccn3)c2c1 ?
NPR1 antag: inconclusive; 3T3 cytotox: inconclusive; FLuc inh: inactive; GPT2 inhibitor: inactive; HEK cytotox: inconclusive

What do the screens show for `O=c1n(-c2ccncc2)nc2n1CCN(Cc1ccc(C(F)(F)F)cc1)C2`?
NPR1 antag: 16µM; 3T3 cytotox: inconclusive; FLuc inh: inactive; GPT2 inhibitor: inactive; HEK cytotox: 13µM; NPR1 antag cnf: 15µM; NPR2 antag: 17µM; FLuc inh counter: inactive; GloSensor cGMP: 12µM

What do the screens show for `Cc1cc(NC(=O)Cc2c[nH]c3ncc(-c4ccccc4C)cc23)n(C)n1`?
NPR1 antag: 16µM; 3T3 cytotox: inconclusive; FLuc inh: inactive; GPT2 inhibitor: inactive; HEK cytotox: inconclusive; NPR1 antag cnf: 31µM; NPR2 antag: 28µM; FLuc inh counter: inactive; GloSensor cGMP: 28µM

How did CNC(=O)c1cc(C)nc2onc(C3CCCN(C(=O)OC)C3)c12 (centres undefined) do in these assays?
3T3 cytotox: inactive; HEK cytotox: inactive

How did O=C(c1ccc(F)cc1F)N1CCC2(CC1)N=C(c1ccc(Br)cc1)NO2 do in these assays?
NPR1 antag: 11µM; 3T3 cytotox: inconclusive; FLuc inh: inactive; GPT2 inhibitor: inactive; HEK cytotox: inconclusive; NPR1 antag cnf: 17µM; NPR2 antag: 15µM; FLuc inh counter: inactive; GloSensor cGMP: 12µM

Compound activity (PubChem)
